Measured values as given in PMC8384837, “Expanding the binding specificity for RNA recognition by a PUF domain”.

Assays:
Experiment in all cases: yeast three-hybrid, YBZ-1, SC-Leu-His + 0.5 mM 3-AT, 4 days
Conditions in all cases: tags: N-Gal4 AD-HA kept; label: inside an RPR1-promoter hybrid RNA with tandem MS2 sites; ssRNA
[1] = target: PUM1 PUF domain R5-GPR (Homo sapiens, UniProt Q14671 828-1176, C1007G;R1008P;Q1011R)
How it was run: (§1)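 Pumilio-1 PUF domain libraries, randomized (NNK) at the three base-contacting residues of each repeat, were co-expressed with matching RNA elements from a centromeric plasmid in strain YBZ-1 (LexA–MS2 coat fusion, HIS3 reporter). Transformants were plated on SC-Leu (input) and SC-Leu-His + 0.5 mM 3-AT (selection) for four days, and repeat regions were PCR-amplified and Illumina-sequenced. The interaction score is the log2 change in variant frequency from input to selection, with pseudocount 1 where absent.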

[2] = target: PUM1 PUF domain R3-YWT (Homo sapiens, UniProt Q14671 828-1176, C935Y;R936W;Q939T)
Chain of PUM1 PUF domain R3-YWT (Q14671 828-1176 C935Y/R936W/Q939T): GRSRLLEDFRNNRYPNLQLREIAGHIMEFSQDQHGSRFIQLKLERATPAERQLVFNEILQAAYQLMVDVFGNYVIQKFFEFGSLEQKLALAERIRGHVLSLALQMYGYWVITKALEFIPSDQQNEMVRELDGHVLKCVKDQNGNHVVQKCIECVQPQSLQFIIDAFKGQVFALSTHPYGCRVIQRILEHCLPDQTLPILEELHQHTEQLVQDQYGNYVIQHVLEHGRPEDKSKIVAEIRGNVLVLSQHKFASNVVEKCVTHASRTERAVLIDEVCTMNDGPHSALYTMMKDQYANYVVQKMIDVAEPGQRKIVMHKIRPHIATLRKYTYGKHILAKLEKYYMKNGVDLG
How it was run: as §1

[3] = target: PUM1 PUF domain R1-RLE (Homo sapiens, UniProt Q14671 828-1176, S863R;R864L;Q867E)
Chain of PUM1 PUF domain R1-RLE (Q14671 828-1176 S863R/R864L/Q867E): as the sequence (Q14671 828-1176 C935Y/R936W/Q939T) above, with S36R, R37L, Q40E, Y108C, W109R, T112Q counted along it
How it was run: as §1

[4] = target: PUM1 PUF domain R5-ERG (Homo sapiens, UniProt Q14671 828-1176, C1007E;Q1011G)
Chain of PUM1 PUF domain R5-ERG (Q14671 828-1176 C1007E/Q1011G): as the sequence (Q14671 828-1176 C935Y/R936W/Q939T) above, with Y108C, W109R, T112Q, C180E, Q184G counted along it
How it was run: as §1

[5] = target: PUM1 PUF domain R5-KSQ (Homo sapiens, UniProt Q14671 828-1176, C1007K;R1008S)
Chain of PUM1 PUF domain R5-KSQ (Q14671 828-1176 C1007K/R1008S): as the sequence (Q14671 828-1176 C935Y/R936W/Q939T) above, with Y108C, W109R, T112Q, C180K, R181S counted along it
How it was run: as §1

[6] = target: PUM1 PUF domain R7-KPM (Homo sapiens, UniProt Q14671 828-1176, S1079K;N1080P;E1083M)
Chain of PUM1 PUF domain R7-KPM (Q14671 828-1176 S1079K/N1080P/E1083M): as the sequence (Q14671 828-1176 C935Y/R936W/Q939T) above, with Y108C, W109R, T112Q, S252K, N253P, E256M counted along it
How it was run: as §1

[7] = target: PUM1 PUF domain R5-DRL (Homo sapiens, UniProt Q14671 828-1176, C1007D;Q1011L)
Chain of PUM1 PUF domain R5-DRL (Q14671 828-1176 C1007D/Q1011L): as the sequence (Q14671 828-1176 C935Y/R936W/Q939T) above, with Y108C, W109R, T112Q, C180D, Q184L counted along it
How it was run: as §1

[8] = target: PUM1 PUF domain R5-KYK (Homo sapiens, UniProt Q14671 828-1176, C1007K;R1008Y;Q1011K)
Chain of PUM1 PUF domain R5-KYK (Q14671 828-1176 C1007K/R1008Y/Q1011K): as the sequence (Q14671 828-1176 C935Y/R936W/Q939T) above, with Y108C, W109R, T112Q, C180K, R181Y, Q184K counted along it
How it was run: as §1

[9] = target: PUM1 PUF domain R8-HYC (Homo sapiens, UniProt Q14671 828-1176, N1122H;Q1126C)
Chain of PUM1 PUF domain R8-HYC (Q14671 828-1176 N1122H/Q1126C): as the sequence (Q14671 828-1176 C935Y/R936W/Q939T) above, with Y108C, W109R, T112Q, N295H, Q299C counted along it
How it was run: as §1

[10] = target: PUM1 PUF domain R5-SKQ (Homo sapiens, UniProt Q14671 828-1176, C1007S;R1008K)
Chain of PUM1 PUF domain R5-SKQ (Q14671 828-1176 C1007S/R1008K): as the sequence (Q14671 828-1176 C935Y/R936W/Q939T) above, with Y108C, W109R, T112Q, C180S, R181K counted along it
How it was run: as §1

Chain of PUM1 PUF domain R5-GPR (Q14671 828-1176 C1007G/R1008P/Q1011R): as the sequence (Q14671 828-1176 C935Y/R936W/Q939T) above, with Y108C, W109R, T112Q, C180G, R181P, Q184R counted along it

In the case of “GGCUAGAACUAGUGGAUCCCCCGGCGCCCGGCGGCUCGAGCCCGGGUAAGUGUUAAUAGUCUGCAUGCCGCCGGGCGCCAUGCCUGCAGGUCGACUCUAGAAAACAUG”, the binding signal [1] is reported as 2.39 log2 enrichment (interaction score).

With “GGCUAGAACUAGUGGAUCCCCCGGCGCCCGGCGGCUCGAGCCCGGGUAAGUGUAAUUAGUCUGCAUGCCGCCGGGCGCCAUGCCUGCAGGUCGACUCUAGAAAACAUG” the binding signal [2] was 2.71 log2 enrichment (interaction score).

For “GGCUAGAACUAGUGGAUCCCCCGGCGCCCGGCGGCUCGAGCCCGGGUAAGUGUAAAUUGUCUGCAUGCCGCCGGGCGCCAUGCCUGCAGGUCGACUCUAGAAAACAUG”, the binding signal [3] was 2.88 log2 enrichment (interaction score).

“GGCUAGAACUAGUGGAUCCCCCGGCGCCCGGCGGCUCGAGCCCGGGUAAGUGUCAAUAGUCUGCAUGCCGCCGGGCGCCAUGCCUGCAGGUCGACUCUAGAAAACAUG” was tested, and the binding signal [1] was 4.4 log2 enrichment (interaction score), the binding signal [4] was 2.14 log2 enrichment (interaction score) and the binding signal [5] was 5.03 log2 enrichment (interaction score).

With “GGCUAGAACUAGUGGAUCCCCCGGCGCCCGGCGGCUCGAGCCCGGGUAAGUCUAAAUAGUCUGCAUGCCGCCGGGCGCCAUGCCUGCAGGUCGACUCUAGAAAACAUG” the binding signal [6] was 3.19 log2 enrichment (interaction score).

“GGCUAGAACUAGUGGAUCCCCCGGCGCCCGGCGGCUCGAGCCCGGGUAAGUGUAAAUAGUCUGCAUGCCGCCGGGCGCCAUGCCUGCAGGUCGACUCUAGAAAACAUG” was tested, and the binding signal [7] was 2.34 log2 enrichment (interaction score), the binding signal [8] was 2.74 log2 enrichment (interaction score) and the binding signal [9] was 3.69 log2 enrichment (interaction score). The binding signal [4] was 3.47 log2 enrichment (interaction score).

With “GGCUAGAACUAGUGGAUCCCCCGGCGCCCGGCGGCUCGAGCCCGGGUAAGUGUGAAUAGUCUGCAUGCCGCCGGGCGCCAUGCCUGCAGGUCGACUCUAGAAAACAUG” the binding signal [7] was 1.6 log2 enrichment (interaction score), the binding signal [10] was 2.39 log2 enrichment (interaction score) and the binding signal [4] was 1.54 log2 enrichment (interaction score).

With “GGCUAGAACUAGUGGAUCCCCCGGCGCCCGGCGGCUCGAGCCCGGGUAAGUGUAAAUCGUCUGCAUGCCGCCGGGCGCCAUGCCUGCAGGUCGACUCUAGAAAACAUG” the binding signal [3] was 2.67 log2 enrichment (interaction score).
